The text below walks through data of PubChem BioAssay (NCI).

Common to all, as to test: NCI-60 one-dose screen, 48 h (100 = growth as untreated, 0 = no growth, -100 = all killed)
Common to all, as to conditions: 10 µM unless noted

Experiment [1] concerns MOLT-4 leukemia.
Experiment [2] relates to SR leukemia.
Experiment [3] relates to RPMI-8226 leukemia.
Experiment [4] deals with OVCAR-8 ovarian.
Experiment [5] has as its system OVCAR-5 ovarian.
The test system of experiment [6] is OVCAR-4 ovarian.
Experiment [7] relates to SK-OV-3 ovarian.
Experiment [8] has as its system IGROV1 ovarian.
Experiment [9] deals with OVCAR-3 ovarian.
Experiment [10] concerns HS 578T breast.
For experiment [11], the system named is NCI/ADR-RES ovarian.
Experiment [12] has as its system T-47D breast.
The test system of experiment [13] is BT-549 breast.
In experiment [14] the test system is MDA-MB-435 melanoma.
In experiment [15] the test system is SW-620 colon.
Experiment [16] deals with MCF7 breast.
For experiment [17], the system named is HCT-116 colon.
Experiment [18] relates to HCC-2998 colon.
For experiment [19], the system named is KM12 colon.

Several values for one entry are separate records, joined by “and”; a condition that tells them apart may be missing. Equal values may be shown once. About 83,000 compounds went through this panel and 20% of them were active in at least one assay; those are over-represented in the sample as a whole.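 Cells were grown in 96-well plates and exposed to the test compound at a single concentration for 48 hours; results are reported as percent growth, with values below 10 considered active.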 Activity calls are given as the source filed them.

For `S=P(SP(=S)(c1ccccc1)c1ccccc1)(c1ccccc1)c1ccccc1`, the growth in [1] was 98.3% (inactive); in experiment [2] it was 93.7% (inactive); in experiment [3], 87.7% (inactive); in experiment [4], 104% (inactive); in experiment [5] it was 95.2% (inactive); in [6] it was 111% (inactive). In addition, the growth in [7] was 106% (inactive); in experiment [8] it was 119% (inactive); in experiment [9], 104% (inactive); in experiment [10], 93.8% (inactive); in experiment [11] it was 104% (inactive); in [12] it was 103% (inactive). Besides, the growth is 109% (inactive) in experiment [13]; 97.5% (inactive) in experiment [14]; 99.3% (inactive) in experiment [15]; 112% (inactive) in [16]; 109% (inactive) in experiment [17]; 104% (inactive) in experiment [18]. Also, the growth in experiment [19] was 105% (inactive).

Consider `O=[P+](O)c1cccnc1`, for which the growth in experiment [1] is 109% (inactive); in experiment [2] it was 96.4% (inactive); in [3] it was 100% (inactive); in experiment [4] it was 107% (inactive); in experiment [5], 107% (inactive); in experiment [6], 107% (inactive). For the same molecule, the growth was 103% (inactive) in experiment [7]; 111% (inactive) in experiment [8]; 108% (inactive) in [9]; 105% (inactive) in [10]; 102% (inactive) in experiment [11]; 88.2% (inactive) in experiment [12]. The growth in experiment [13] was 116% (inactive); in [14], 107% (inactive); in experiment [15] it was 107% (inactive); in [16], 102% (inactive); in experiment [17] it was 102% (inactive); in experiment [18] it was 115% (inactive).

Regarding `CCC1(NC(=O)c2cc(F)c(F)c(F)c2F)C(=O)NC(=O)N(C(C)C)C1=O` (configuration not stated), the growth in experiment [1] is 55% (inactive); in experiment [2] it was -18.6% (active); in [3], 107% (inactive); in experiment [4] it was 79.4% (inactive); in experiment [5], 109% (inactive); in experiment [6] it was 84.6% (inactive). The growth in experiment [7] was 150% (inactive); in experiment [8], -56.8% (active); in experiment [9], 138% (inactive); in experiment [10], 28.3% (inactive); in [11], 105% (inactive); in [12], 214% (inactive). Also, the growth in experiment [13] is 72.9% (inactive); in [14], 59.8% (inactive); in [15] it was 62.7% (inactive); in experiment [16], 96.4% (inactive); in experiment [17], 99% (inactive); in [18] it was -55.8% (active). The growth in experiment [19] was 139% (inactive).

For the molecule `CN(C)c1ccc(N)cc1`, the growth is 100% (inactive) and 63.4% (inactive) in experiment [1]; 99% (inactive) and 33.6% (inactive) in [2]; 93.6% (inactive) and 21% (inactive) in experiment [3]; 93.7% (inactive) and 30.2% (inactive) in experiment [4]; 112% (inactive) and 89.5% (inactive) in experiment [5]; 97.6% (inactive) and 39.6% (inactive) in [6]. In addition, the growth is 90% (inactive) and 70.4% (inactive) in [7]; 94.5% (inactive) and 61.8% (inactive) in [8]; 106% (inactive) and 32.4% (inactive) in experiment [9]; 100% (inactive) and 54.5% (inactive) in experiment [10]; 104% (inactive) and 85.3% (inactive) in [11]; 90.7% (inactive) and 28.5% (inactive) in [12]. In addition, the growth was 107% (inactive) and 72% (inactive) in experiment [13]; 107% (inactive) and 43.4% (inactive) in experiment [14]; 99.1% (inactive) and 65.6% (inactive) in experiment [15]; 87.7% (inactive) and 30.5% (inactive) in experiment [16]; 117% (inactive) and 14.8% (inactive) in [17]; 106% (inactive) in experiment [18]. In experiment [19], the growth was 107% (inactive) and 34.7% (inactive).

For the molecule `C=C1C(=O)OC2CC3(C)OC3C3OC3C3=CC(OC3=O)C12` (configuration not stated), the growth in experiment [1] is -30.3% (active) and 58.3% (inactive); in experiment [2], 10.7% (inactive) and 47.9% (inactive); in experiment [3], 97.9% (inactive) and 38% (inactive); in [4], 87.2% (inactive) and 88.6% (inactive); in experiment [5], 106% (inactive) and 104% (inactive); in [6], 60% (inactive) and 92.5% (inactive). The growth in [7] is 103% (inactive) and 106% (inactive); in [8], 102% (inactive) and 107% (inactive); in experiment [9], 41.8% (inactive); in experiment [10], 96.8% (inactive); in [11] it was 35.9% (inactive) and 103% (inactive); in experiment [12], 5.88% (active) and 16.2% (inactive). Also, the growth in [13] is 98.2% (inactive); in experiment [14], 98.3% (inactive) and 98.4% (inactive); in [15] it was 3.21% (active) and 7.75% (active); in experiment [16] it was 84.4% (inactive) and 78.6% (inactive); in [17], 2.43% (active) and 17.7% (inactive); in [18], 103% (inactive). For the same molecule, in [19], the growth was 104% (inactive) and 103% (inactive).

In the case of `CNC(=O)Oc1ccc(Cl)cc1SSc1cc(Cl)ccc1OC(=O)NC`, the growth in [1] was 52.9% (inactive); in experiment [2], 67.7% (inactive); in [3] it was 48.1% (inactive); in [4], 78.8% (inactive); in experiment [5], 121% (inactive); in experiment [6] it was 74.5% (inactive). Besides, the growth in experiment [7] is 104% (inactive); in [8] it was 77.4% (inactive); in experiment [9], 54.7% (inactive); in [10], 85.6% (inactive); in [11], 81.2% (inactive); in experiment [12], 57.2% (inactive). The growth is 96.4% (inactive) in experiment [13]; 75.5% (inactive) in [14]; 87.2% (inactive) in [15]; 91.8% (inactive) in experiment [16]; 91.2% (inactive) in experiment [17]; 99.8% (inactive) in [18]. The growth in experiment [19] is 98.5% (inactive).

For `C#COc1cccc(Nc2ncnc3cc(NC(=O)CF)ccc23)c1`, the growth in [1] is 5.47% [6.25 µM] (active); in [2] it was 20.9% [6.25 µM] (inactive); in experiment [3], 62.4% [6.25 µM] (inactive); in [4], 42.5% [6.25 µM] (inactive); in [5], 87.2% [6.25 µM] (inactive); in [6] it was 75% [6.25 µM] (inactive). Besides, the growth in [7] is 34.8% [6.25 µM] (inactive); in experiment [8], 52.4% [6.25 µM] (inactive); in experiment [9], 12% [6.25 µM] (inactive); in [10], 44.2% [6.25 µM] (inactive); in [11], 35.3% [6.25 µM] (inactive); in [12] it was 40.9% [6.25 µM] (inactive). Moreover, the growth in experiment [13] is 28% [6.25 µM] (inactive); in [14] it was -34.2% [6.25 µM] (active); in experiment [15] it was 25.8% [6.25 µM] (inactive); in experiment [16], 30.6% [6.25 µM] (inactive); in experiment [17], 19% [6.25 µM] (inactive); in [18], 63.8% [6.25 µM] (inactive). Further, the growth in experiment [19] was 28.6% [6.25 µM] (inactive).
